Reference: article PMC7862700, “An all-to-all approach to the identification of sequence-specific readers for epigenetic DNA modifications on cytosine”

Assays:
Assay in all cases: DAPPL (digital affinity profiling via proximity ligation, sequencing); 10 mM Tris-HCl pH 7.5, 50 mM NaCl, 1 mM DTT, 4% glycerol, room temperature, 30 min; GST-TFs on glutathione beads, 16-mer random dsDNA library, 0.1% formaldehyde crosslink after washing; high values mean tight binding
FEV = molecular target: T1, FEV (Homo sapiens, UniProt Q99581 1-238); conditions: protein: recombinant; tags: N-terminal GST; dsDNA, one strand shown
T1 sequence: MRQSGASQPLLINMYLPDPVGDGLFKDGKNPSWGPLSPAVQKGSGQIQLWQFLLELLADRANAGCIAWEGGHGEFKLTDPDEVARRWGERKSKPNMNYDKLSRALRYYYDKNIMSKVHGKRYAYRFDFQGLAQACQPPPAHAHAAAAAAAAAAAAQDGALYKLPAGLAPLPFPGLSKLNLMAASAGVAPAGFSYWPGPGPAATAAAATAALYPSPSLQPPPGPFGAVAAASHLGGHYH
Outline: (§1)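 Pools of DNA-barcoded human transcription factors, expressed in yeast as GST fusions on glutathione beads and combined with a tag-only sample, were incubated with 200 nmole of a 16-mer random double-stranded DNA library. Incubation took 30 min at room temperature in Tris/NaCl/DTT/glycerol buffer and was followed by washing, 0.1% formaldehyde crosslinking, proximity ligation (BsaI/T4 ligase, 1 h, 37 °C), PCR amplification and sequencing on an Illumina NextSeq500. Binding signal is the ratio of a hexamer's read frequency for a factor to its frequency for the tag-only sample.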

ETV5 = ETV5 (Homo sapiens, UniProt P41161 1-510); conditions: protein: recombinant; tags: N-terminal GST; dsDNA, one strand shown
Outline: as §1

HSF1 = HSF1 (Homo sapiens, UniProt Q00613 1-529); conditions: protein: recombinant; tags: N-terminal GST; chain copies: 3; dsDNA, one strand shown
Outline: as §1

SPIC = molecular target: T2, SPIC (Homo sapiens, UniProt Q8N5J4 1-248); conditions: protein: recombinant; tags: N-terminal GST; dsDNA, one strand shown
T2 sequence: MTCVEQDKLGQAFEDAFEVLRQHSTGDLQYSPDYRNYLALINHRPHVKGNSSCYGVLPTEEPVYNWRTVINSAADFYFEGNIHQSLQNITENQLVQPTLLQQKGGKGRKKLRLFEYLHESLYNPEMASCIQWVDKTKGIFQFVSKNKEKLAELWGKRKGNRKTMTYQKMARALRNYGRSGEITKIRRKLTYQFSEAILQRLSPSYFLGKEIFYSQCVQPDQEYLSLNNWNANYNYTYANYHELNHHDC
Outline: as §1

ELF4 = ELF4 (Homo sapiens, UniProt Q99607 1-663); conditions: protein: recombinant; tags: N-terminal GST; dsDNA, one strand shown
Outline: as §1

ELK4 = molecular target: T3, ELK4 (Homo sapiens, UniProt P28324-2 1-405); conditions: protein: recombinant; tags: N-terminal GST; dsDNA, one strand shown
T3 sequence: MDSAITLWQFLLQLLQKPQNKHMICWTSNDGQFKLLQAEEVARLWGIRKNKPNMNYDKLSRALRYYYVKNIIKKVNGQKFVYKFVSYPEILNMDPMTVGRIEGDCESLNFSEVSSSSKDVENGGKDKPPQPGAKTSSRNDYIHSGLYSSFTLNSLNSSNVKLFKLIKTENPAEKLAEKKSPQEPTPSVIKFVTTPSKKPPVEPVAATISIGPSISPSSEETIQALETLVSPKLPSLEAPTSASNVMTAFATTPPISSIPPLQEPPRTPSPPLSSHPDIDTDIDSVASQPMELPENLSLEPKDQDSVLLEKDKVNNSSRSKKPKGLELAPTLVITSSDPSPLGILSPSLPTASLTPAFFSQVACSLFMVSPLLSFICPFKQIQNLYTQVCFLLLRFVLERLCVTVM
Outline: as §1

ETV2 = molecular target: T4, ETV2 (Homo sapiens, UniProt O00321 1-342); conditions: protein: recombinant; tags: N-terminal GST; dsDNA, one strand shown
T4 sequence: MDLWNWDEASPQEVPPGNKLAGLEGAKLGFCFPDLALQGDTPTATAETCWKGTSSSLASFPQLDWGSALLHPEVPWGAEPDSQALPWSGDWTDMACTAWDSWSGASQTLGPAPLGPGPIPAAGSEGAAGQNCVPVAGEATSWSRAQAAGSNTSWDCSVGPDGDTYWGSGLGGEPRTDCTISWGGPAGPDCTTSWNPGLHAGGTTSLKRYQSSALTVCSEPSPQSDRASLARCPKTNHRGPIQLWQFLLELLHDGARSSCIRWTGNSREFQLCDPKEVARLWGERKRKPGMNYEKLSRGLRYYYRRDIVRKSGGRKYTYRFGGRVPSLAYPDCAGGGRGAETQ
Outline: as §1

ELF3 = molecular target: T5, ELF3 (Homo sapiens, UniProt P78545 1-371); conditions: protein: recombinant; tags: N-terminal GST; dsDNA, one strand shown
T5 sequence: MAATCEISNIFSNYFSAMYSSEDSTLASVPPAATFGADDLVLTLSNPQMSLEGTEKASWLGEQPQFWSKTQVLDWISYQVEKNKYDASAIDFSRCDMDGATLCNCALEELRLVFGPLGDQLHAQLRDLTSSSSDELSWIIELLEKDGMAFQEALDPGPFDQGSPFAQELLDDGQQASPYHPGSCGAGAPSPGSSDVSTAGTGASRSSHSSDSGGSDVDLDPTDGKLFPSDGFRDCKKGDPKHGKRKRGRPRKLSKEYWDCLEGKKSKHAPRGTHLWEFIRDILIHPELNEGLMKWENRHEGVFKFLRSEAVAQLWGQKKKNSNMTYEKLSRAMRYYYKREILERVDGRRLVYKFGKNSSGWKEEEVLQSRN
Outline: as §1

CRX = CRX (Homo sapiens, UniProt O43186 1-299); conditions: protein: recombinant; tags: N-terminal GST; dsDNA, one strand shown
Outline: as §1

ETV1 = ETV1 (Homo sapiens, UniProt P50549 1-477); conditions: protein: recombinant; tags: N-terminal GST; dsDNA, one strand shown
Outline: as §1

Sequence of ELF4 (Q99607 whole entry): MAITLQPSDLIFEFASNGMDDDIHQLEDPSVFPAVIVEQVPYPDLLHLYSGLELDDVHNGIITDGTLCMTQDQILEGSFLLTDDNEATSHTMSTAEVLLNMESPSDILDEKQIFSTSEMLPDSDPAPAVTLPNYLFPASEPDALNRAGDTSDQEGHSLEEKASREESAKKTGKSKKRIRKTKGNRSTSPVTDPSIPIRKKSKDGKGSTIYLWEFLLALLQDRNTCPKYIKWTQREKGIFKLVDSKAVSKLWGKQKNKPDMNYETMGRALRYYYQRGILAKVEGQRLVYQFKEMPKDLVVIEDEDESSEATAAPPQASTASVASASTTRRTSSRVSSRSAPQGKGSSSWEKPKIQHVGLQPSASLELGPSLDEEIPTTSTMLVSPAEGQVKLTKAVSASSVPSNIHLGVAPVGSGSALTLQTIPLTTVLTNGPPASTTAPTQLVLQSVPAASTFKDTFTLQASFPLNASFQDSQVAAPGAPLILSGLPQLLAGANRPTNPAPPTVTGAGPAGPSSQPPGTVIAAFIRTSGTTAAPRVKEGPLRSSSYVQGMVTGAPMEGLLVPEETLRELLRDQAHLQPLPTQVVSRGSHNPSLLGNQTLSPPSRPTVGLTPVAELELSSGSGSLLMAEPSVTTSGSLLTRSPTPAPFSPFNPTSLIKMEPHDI
Sequence of HSF1 (Q00613 whole entry): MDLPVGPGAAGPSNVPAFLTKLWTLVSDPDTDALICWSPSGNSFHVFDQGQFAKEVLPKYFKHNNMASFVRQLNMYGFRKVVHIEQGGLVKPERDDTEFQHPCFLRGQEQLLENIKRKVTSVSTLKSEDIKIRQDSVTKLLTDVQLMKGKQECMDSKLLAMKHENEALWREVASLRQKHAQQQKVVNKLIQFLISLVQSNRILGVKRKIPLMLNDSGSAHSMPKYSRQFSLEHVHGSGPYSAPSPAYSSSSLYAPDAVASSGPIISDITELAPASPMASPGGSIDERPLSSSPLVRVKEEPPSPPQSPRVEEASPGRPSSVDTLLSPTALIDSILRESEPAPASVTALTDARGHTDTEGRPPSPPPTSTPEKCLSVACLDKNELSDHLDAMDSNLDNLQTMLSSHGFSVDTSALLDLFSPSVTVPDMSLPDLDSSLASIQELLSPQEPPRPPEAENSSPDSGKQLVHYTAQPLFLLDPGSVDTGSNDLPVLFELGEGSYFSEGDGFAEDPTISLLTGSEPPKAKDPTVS
Sequence of CRX (O43186 whole entry): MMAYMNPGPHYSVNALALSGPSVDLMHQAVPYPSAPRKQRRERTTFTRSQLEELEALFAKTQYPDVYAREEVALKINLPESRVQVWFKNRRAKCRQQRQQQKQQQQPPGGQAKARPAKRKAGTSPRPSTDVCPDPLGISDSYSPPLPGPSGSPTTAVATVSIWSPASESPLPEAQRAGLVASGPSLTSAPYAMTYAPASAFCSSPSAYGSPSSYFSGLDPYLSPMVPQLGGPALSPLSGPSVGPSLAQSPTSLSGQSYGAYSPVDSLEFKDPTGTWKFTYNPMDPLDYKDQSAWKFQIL
Sequence of ETV5 (P41161 whole entry): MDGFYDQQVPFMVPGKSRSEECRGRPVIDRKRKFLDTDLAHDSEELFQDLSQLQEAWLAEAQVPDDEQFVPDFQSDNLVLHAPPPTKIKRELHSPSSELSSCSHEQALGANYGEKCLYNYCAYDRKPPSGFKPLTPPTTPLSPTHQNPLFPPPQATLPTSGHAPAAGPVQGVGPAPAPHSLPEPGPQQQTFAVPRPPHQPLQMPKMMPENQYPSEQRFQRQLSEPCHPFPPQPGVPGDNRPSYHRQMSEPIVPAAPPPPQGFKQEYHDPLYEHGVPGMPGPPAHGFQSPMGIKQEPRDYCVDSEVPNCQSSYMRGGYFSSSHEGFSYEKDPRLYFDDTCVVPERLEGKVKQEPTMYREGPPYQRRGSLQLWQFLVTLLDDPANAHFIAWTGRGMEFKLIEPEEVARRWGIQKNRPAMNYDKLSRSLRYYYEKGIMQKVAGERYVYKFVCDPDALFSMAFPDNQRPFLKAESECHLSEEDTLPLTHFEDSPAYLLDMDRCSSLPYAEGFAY
Sequence of ETV1 (P50549 whole entry): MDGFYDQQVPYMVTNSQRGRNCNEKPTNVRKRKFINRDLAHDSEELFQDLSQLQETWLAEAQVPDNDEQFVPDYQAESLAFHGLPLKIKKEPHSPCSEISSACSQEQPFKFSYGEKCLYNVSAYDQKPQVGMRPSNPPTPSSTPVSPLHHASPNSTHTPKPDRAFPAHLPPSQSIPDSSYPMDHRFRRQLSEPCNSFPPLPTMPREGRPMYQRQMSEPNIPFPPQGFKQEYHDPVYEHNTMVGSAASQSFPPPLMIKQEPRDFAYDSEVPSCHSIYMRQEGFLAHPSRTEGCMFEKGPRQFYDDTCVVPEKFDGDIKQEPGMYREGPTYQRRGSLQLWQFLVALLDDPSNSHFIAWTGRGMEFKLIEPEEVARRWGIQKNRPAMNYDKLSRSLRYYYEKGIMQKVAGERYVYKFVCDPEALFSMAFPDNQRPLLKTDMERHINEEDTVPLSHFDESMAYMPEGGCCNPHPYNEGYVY

Sequence	binding signal (FEV)	binding signal (ETV5)	binding signal (HSF1)	binding signal (SPIC)	binding signal (ELF4)	binding signal (ELK4)	binding signal (ETV2)	binding signal (ELF3)	binding signal (CRX)	binding signal (ETV1)
GGCCTA	1.19 fold enrichment (6-mer frequency, TF over GST control)	1.22 fold enrichment (6-mer frequency, TF over GST control)	1.33 fold enrichment (6-mer frequency, TF over GST control)	1.1 fold enrichment (6-mer frequency, TF over GST control)	1.25 fold enrichment (6-mer frequency, TF over GST control)	1.25 fold enrichment (6-mer frequency, TF over GST control)	1.14 fold enrichment (6-mer frequency, TF over GST control)	1.22 fold enrichment (6-mer frequency, TF over GST control)	1.39 fold enrichment (6-mer frequency, TF over GST control)	1.2 fold enrichment (6-mer frequency, TF over GST control)
TTATTA	1.09 fold enrichment (6-mer frequency, TF over GST control)	1.14 fold enrichment (6-mer frequency, TF over GST control)	1.75 fold enrichment (6-mer frequency, TF over GST control)	1.31 fold enrichment (6-mer frequency, TF over GST control)	1.18 fold enrichment (6-mer frequency, TF over GST control)	1.03 fold enrichment (6-mer frequency, TF over GST control)	1.2 fold enrichment (6-mer frequency, TF over GST control)	1.09 fold enrichment (6-mer frequency, TF over GST control)	2.49 fold enrichment (6-mer frequency, TF over GST control)	1.11 fold enrichment (6-mer frequency, TF over GST control)
TAAACA	1.18 fold enrichment (6-mer frequency, TF over GST control)	1.24 fold enrichment (6-mer frequency, TF over GST control)	1.29 fold enrichment (6-mer frequency, TF over GST control)	1.29 fold enrichment (6-mer frequency, TF over GST control)	1.26 fold enrichment (6-mer frequency, TF over GST control)	1.37 fold enrichment (6-mer frequency, TF over GST control)	1.22 fold enrichment (6-mer frequency, TF over GST control)	1.28 fold enrichment (6-mer frequency, TF over GST control)	1.53 fold enrichment (6-mer frequency, TF over GST control)	1.2 fold enrichment (6-mer frequency, TF over GST control)
ATTAAG	1.02 fold enrichment (6-mer frequency, TF over GST control)	1.01 fold enrichment (6-mer frequency, TF over GST control)	2 fold enrichment (6-mer frequency, TF over GST control)	1.04 fold enrichment (6-mer frequency, TF over GST control)	1.06 fold enrichment (6-mer frequency, TF over GST control)	1.04 fold enrichment (6-mer frequency, TF over GST control)	1.03 fold enrichment (6-mer frequency, TF over GST control)	1.14 fold enrichment (6-mer frequency, TF over GST control)	3.35 fold enrichment (6-mer frequency, TF over GST control)	1.03 fold enrichment (6-mer frequency, TF over GST control)
TTCGGC	1 fold enrichment (6-mer frequency, TF over GST control)	1.02 fold enrichment (6-mer frequency, TF over GST control)	1.05 fold enrichment (6-mer frequency, TF over GST control)	1.1 fold enrichment (6-mer frequency, TF over GST control)	1.19 fold enrichment (6-mer frequency, TF over GST control)	1.07 fold enrichment (6-mer frequency, TF over GST control)	1.22 fold enrichment (6-mer frequency, TF over GST control)	1.07 fold enrichment (6-mer frequency, TF over GST control)	1.1 fold enrichment (6-mer frequency, TF over GST control)	1.14 fold enrichment (6-mer frequency, TF over GST control)
ACTTGG	1.17 fold enrichment (6-mer frequency, TF over GST control)	1.21 fold enrichment (6-mer frequency, TF over GST control)	1.09 fold enrichment (6-mer frequency, TF over GST control)	1.27 fold enrichment (6-mer frequency, TF over GST control)	1.31 fold enrichment (6-mer frequency, TF over GST control)	1.28 fold enrichment (6-mer frequency, TF over GST control)	1.15 fold enrichment (6-mer frequency, TF over GST control)	1.36 fold enrichment (6-mer frequency, TF over GST control)	1.1 fold enrichment (6-mer frequency, TF over GST control)	1.25 fold enrichment (6-mer frequency, TF over GST control)
AAGTAG	1.21 fold enrichment (6-mer frequency, TF over GST control)	1.25 fold enrichment (6-mer frequency, TF over GST control)	1.11 fold enrichment (6-mer frequency, TF over GST control)	1.3 fold enrichment (6-mer frequency, TF over GST control)	1.18 fold enrichment (6-mer frequency, TF over GST control)	1.06 fold enrichment (6-mer frequency, TF over GST control)	1.18 fold enrichment (6-mer frequency, TF over GST control)	1.31 fold enrichment (6-mer frequency, TF over GST control)	1.2 fold enrichment (6-mer frequency, TF over GST control)	1.28 fold enrichment (6-mer frequency, TF over GST control)
